Where “and” joins values, the source holds several entries; their conditions need not be identical. Identical values can stand only once. Unmarked numbers belong to inactive results. Results filed as inconclusive are left out. Calls of active or inactive are those of the source. Unless noted, calls come from the whole dose curve; as a rule, active = well fitted curve in the direction sought with a large enough effect; inconclusive = small, poorly fitted or top-dose-only effect, or another doubt; inactive = no such curve, though single readings can be large; an effect the other way counts as inactive or inconclusive.
How the values were obtained:
[1] = qHTS assay for small molecule activators of the p53 signaling pathway (AID 651743; active = well fitted activation curve with a large enough effect in the signal ratio, not every such curve was filed as active; the % refers to the signal ratio; note: potency is the fitted concentration of half-maximal effect; for activation: series mostly up to about 92 µM; % of control where 0% means no effect); conditions: HCT-116 p53RE-bla, beta-lactamase FRET ratio, 16 h; activation: active compounds read high
In short: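 Cell-based beta-lactamase reporter (p53 response elements, HCT-116 background). After a 5-hour preincubation, cells received compound for 16 hours at 37 C; substrate development ran 2 hours at room temperature.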

[2] = qHTS assay for small molecule activators of the nuclear factor-kappa B (NF-kB) signaling pathway (AID 651749; active = well fitted activation curve with a large enough effect in the signal ratio; the % refers to the signal ratio; note: series mostly up to about 77 µM; % of control where 0% means no effect); conditions: NF-kB-bla ME-180 cells, beta-lactamase FRET ratio, 16 h; active compounds read high
In short: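 Screening used 2,000 ME-180 reporter cells per well exposed to pinned compound (23 nL) or DMSO; after 16 hr at 37C, beta-lactamase expression under NF-kB control was assessed through FRET.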

[3] = qHTS assay for small molecule disruptors of the mitochondrial membrane potential - 1 hr assay (AID 651754; calls by dose curve; note: % is set by controls: 0 for no effect and ±100 for the full control effect; nearly all actives have a fitted effect of over 35% in size)
In short: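 HepG2, 2,000 cells/well, overnight attachment; cpd or DMSO 1 hr, 37C/5% CO2; Mito-MPS dye 30 min, 37C; fluorescence monomer (490/535) and aggregate (540/590).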

[4] = molecular target: Tumor necrosis factor (Homo sapiens) (UniProt P01375); test: qHTS assay to identify small molecules that stimulate Tumor Necrosis Factor-alpha (TNF-alpha) secretion (AID 651757; active = well fitted curve in the direction sought with a large enough effect in the signal ratio; the % refers to the signal ratio; note: 0% is about no effect)
Sequence of Tumor necrosis factor (Homo sapiens) (P01375 whole entry, looked up): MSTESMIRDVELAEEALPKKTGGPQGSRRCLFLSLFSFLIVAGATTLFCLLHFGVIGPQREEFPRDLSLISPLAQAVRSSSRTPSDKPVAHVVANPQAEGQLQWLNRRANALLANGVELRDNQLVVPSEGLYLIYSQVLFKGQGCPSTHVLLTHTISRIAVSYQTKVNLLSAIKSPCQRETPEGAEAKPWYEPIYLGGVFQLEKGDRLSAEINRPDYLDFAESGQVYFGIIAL
In short: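 Read-out is HTRF, a TR-FRET sandwich of cryptate- and XL665-labeled anti-TNF-alpha antibodies detecting cytokine secreted by THP-1 cells. Cells had been incubated with test compounds at 37 C for 17 hrs beforehand.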

[5] = qHTS assay for environmental chemicals that activate the Aryl hydrocarbon Receptor (AhR) signaling pathway (AID 651777); conditions: 1A2-DRE human hepatoma cells, luciferase, 24 h; activation: active compounds read high; note: % of control where 0% means no effect; nearly all actives have a fitted effect of over 15% in size
In short: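 Induction of CYP1A2 transcription through AhR is detected by luciferase in 1A2-DRE hepatoma cells. Compounds or DMSO act for 24 hr at 37 C before a 30 min One-Glo step at room temperature.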

[6] = molecular target: Peroxisome proliferator-activated receptor alpha (Homo sapiens) (UniProt Q07869); test: qHTS assay for small molecule agonists of the peroxisome proliferator-activated receptor alpha (PPARalpha) signaling pathway (AID 651778); conditions: PathHunter PPARalpha complementation, chemiluminescence, 6 h; active compounds read high; note: % of control where 0% means no effect
Sequence of Peroxisome proliferator-activated receptor alpha (Homo sapiens) (Q07869 whole entry, looked up): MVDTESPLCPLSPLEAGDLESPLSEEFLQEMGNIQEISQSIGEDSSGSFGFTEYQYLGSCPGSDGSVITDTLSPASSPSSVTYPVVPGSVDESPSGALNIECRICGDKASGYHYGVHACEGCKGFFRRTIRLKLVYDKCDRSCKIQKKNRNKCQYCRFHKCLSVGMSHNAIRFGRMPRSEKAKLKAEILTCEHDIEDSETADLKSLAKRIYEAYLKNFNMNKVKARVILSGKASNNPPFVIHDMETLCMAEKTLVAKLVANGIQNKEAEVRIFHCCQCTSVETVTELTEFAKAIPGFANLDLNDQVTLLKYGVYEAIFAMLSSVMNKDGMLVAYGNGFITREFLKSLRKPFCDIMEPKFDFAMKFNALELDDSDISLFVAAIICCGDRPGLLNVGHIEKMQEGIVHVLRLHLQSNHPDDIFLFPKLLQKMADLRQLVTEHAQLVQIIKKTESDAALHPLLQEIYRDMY
In short: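 Cells plated at 2,000/well and held overnight at 37 C, 5% CO2, then compound added by pin tool for 6 hr; after PathHunter detection reagent and 60 min at room temperature, chemiluminescence from enzyme complementation was read.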

[7] = molecular target: Nuclear receptor ROR-gamma (Homo sapiens) (UniProt P51449); test: qHTS assay for small molecule antagonists of the retinoid-related orphan receptor gamma (ROR-gamma) signaling pathway (AID 651802); note: nearly all actives have a fitted effect of over 60% in size; note: potency is the fitted concentration of half-maximal effect
Sequence of Nuclear receptor ROR-gamma (Homo sapiens) (P51449 whole entry, looked up): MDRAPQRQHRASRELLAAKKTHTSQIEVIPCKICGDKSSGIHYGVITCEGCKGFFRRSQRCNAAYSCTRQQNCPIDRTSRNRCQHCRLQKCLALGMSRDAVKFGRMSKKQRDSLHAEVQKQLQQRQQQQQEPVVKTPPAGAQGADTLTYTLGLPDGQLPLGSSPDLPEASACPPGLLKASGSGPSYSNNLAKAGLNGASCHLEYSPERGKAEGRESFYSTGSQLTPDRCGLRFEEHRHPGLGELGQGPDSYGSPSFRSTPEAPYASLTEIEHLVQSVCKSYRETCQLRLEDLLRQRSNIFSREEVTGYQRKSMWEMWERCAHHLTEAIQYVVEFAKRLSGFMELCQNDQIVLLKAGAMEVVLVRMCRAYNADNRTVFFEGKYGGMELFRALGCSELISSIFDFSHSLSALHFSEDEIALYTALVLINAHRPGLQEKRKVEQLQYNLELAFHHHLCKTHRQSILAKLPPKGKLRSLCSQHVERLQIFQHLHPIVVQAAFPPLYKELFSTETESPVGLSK
In short: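 CHO, TET-inducible ROR + RORE-LUC reporter, 1536-well qHTS. Compound pinned, doxycycline added, 16hr 37C/5% CO2. ONE-Glo, 30 min RT, luminescence; signal drop scored as antagonism.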

[8] = qHTS assay for small molecule agonists of the antioxidant response element (ARE) signaling pathway measured by Nrf2-dependant transcriptional activity (AID 720636; active = well fitted curve in the direction sought with a large enough effect in the repeat runs; an effect the other way counts as inactive or inconclusive; note: potency is the fitted concentration of half-maximal effect;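 for activation: HepG2 cells with an ARE-driven luciferase reporter; % of control where 0% means no effect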)
In short: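 We exposed ARE-luc HepG2 cells, seeded in assay medium with 1% dialyzed FBS and allowed 6 hr to adhere, to test compounds overnight (16 hr, 37 C) before measuring luciferase with ONE-Glo.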

[9] = qHTS assay for small molecule agonists of the antioxidant response element (ARE) signaling pathway measured by Nrf2-dependant transcriptional activity - cell viability counter screen (AID 720653; active = well fitted curve in the direction sought with a large enough effect in the repeat runs; an effect the other way counts as inactive or inconclusive; note: % is set by controls: 0 for no effect and ±100 for the full control effect); conditions: ARE-bla HepG2 viability, CellTiter-Glo ATP luminescence, 16 h; active compounds read low
In short: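 ARE-bla HepG2 cells (2,000/well) rested 5 hrs at 37C/5% CO2, then exposed to compounds in DMSO for 16 hrs. Viability was read in the same wells as intracellular ATP by luminescence, 30 min at room temperature after reagent addition.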

[10] = qHTS Assay for Identifying Gametocytocidal Compounds (AID 743244);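 note: % is set by controls: 0 for no effect and ±100 for the full control effect; actives lower the fluorescent signal which means gametocytes are killed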; conditions: P. falciparum 3D7 stage III-V gametocytes, alamarBlue, 72 h; max response: active compounds read low
In short: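 Stage III–V gametocytes of P. falciparum 3D7 were seeded at 20,000 cells/well onto pre-dispensed compounds. After 72 h, 37 °C, 5% CO2, alamarBlue was added for another 24 h.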

[11] = qHTS assay for small molecule disruptors of the mitochondrial membrane potential - 5 hr assay (AID 651755; calls by dose curve; note: % is set by controls: 0 for no effect and ±100 for the full control effect; nearly all actives have a fitted effect of over 40% in size)
In short: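 HepG2 cells, attached overnight at 37C, were exposed to compound or DMSO for 5 hr at 37C, 5% CO2. Mito-MPS dye was then added for 30 min, and fluorescence read at 490/535 nm (monomers) and 540/590 nm (aggregates).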

[12] = qHTS assay for small molecule antagonists of the retinoid-related orphan receptor gamma (ROR-gamma) signaling pathway - cell viability counter screen (AID 720652; active = well fitted curve in the direction sought with a large enough effect in the repeat runs; an effect the other way counts as inactive or inconclusive;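 note: series mostly up to about 92 µM; compound exposure lasted 16 hr before ATP read; % is set by controls: 0 for no effect and ±100 for the full control effect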)
In short: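 Luminescence from CellTiter-Glo after 30 min at room temperature reported cellular ATP as the cytotoxicity measure. Cells were the CHO reporter line with doxycycline-induced ROR-gamma expression, exposed to compound for 16 hr at 37 C.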

[13] = qHTS assay to identify small molecules that stimulate interleukin-8 (IL-8) secretion (AID 651758; active = well fitted activation curve with a large enough effect in the signal ratio; the % refers to the signal ratio; note: 0% is about no effect)
In short: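 THP-1, 2000 cells/well; cpd 16 h, 37 C; add cryptate + XL665 anti-IL-8 Abs; RT 1-3 h; TR-FRET read.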

Row | SMILES | activation [1] | activation [2] | Potency [3] | Potency [4] | activation [5] | max response [6] | Potency [7] | Potency [8] | max response [9] | max response [10] | Potency [11] | outcome [12] | Potency [13] | Potency [1]
1 | CC(C)(C)CC(C)(C)c1ccc(OCCO)cc1 | 9.34% | 0.716% | inactive | inactive | 2.97% | 20.4% | 42.2 µM (active) | inactive | -18% | 12.7% |  |  |  | 
2 | OCl | -2.68% | -0.921% | inactive | inactive | 0.267% | -2.41% | inactive | inactive | -6.58% | 13.5% | inactive | inactive |  | 
3 | CCCCO | 0.244% and -1.87% |  | inactive | inactive | -0.013% and -0.728% | -5.14% and -4.07% |  | inactive | -5.18% and -2.26% | 4.7% | inactive | inactive | inactive | 
4 | Cc1ccc(S(=O)(=O)NCl)cc1 | -0.574% |  |  |  | -2.28% | -0.128% |  | inactive | -0.456% | 4.72% |  |  |  | 
5 | CO[C@@H]1[C@H](OC(=O)/C=C/C=C/C=C/C=C/C(=O)O)CC[C@]2(CO2)[C@H]1[C@@]1(C)O[C@@H]1CC=C(C)C | -4.17% | -0.892% |  |  | 1.85% | -0.833% |  |  | 8.65% | -5.74% |  |  |  | 
6 | NCCO/C=C/[C@H](N)C(=O)O | 7.75% | -5.26% |  |  | 1.28% | 2.79% |  | inactive | 6.58% | -0.535% |  |  |  | 
7 | O=C(OCc1ccccc1)c1ccc(O)cc1 | -6.7% |  |  |  | 0.611% | -0.0988% |  |  | -5.99% | 1.16% |  |  |  | 
8 | CC(C)CCCCCCc1ccc(O)cc1 | 2.32% |  |  |  | 0.323% |  |  | inactive | -6.03% | 9.95% |  |  |  | 
9 | C=C(C)C1CC=C(C)CC1 (configuration not stated) | -4.46% | -0.265% and 0.532% |  |  | -2.32% and -0.122% | -1.15% and 0.153% |  | inactive | -0.676% and -5.86% | 0.817% |  |  |  | 
10 | O=c1n(CC2CO2)c(=O)n(CC2CO2)c(=O)n1CC1CO1 (configuration not stated) |  | -0.976% and -0.874% | inactive |  | 1.5% and 3.12% | -0.847% and -0.241% | inactive | 59.6 µM (active) and 61.1 µM (active) | -19.7% and -11.1% | 6.57% | inactive | inactive |  | 15.8 µM (active) and 39.8 µM (active)
11 | CC1=CCC2CC1C2(C)C (configuration not stated) | -1.57% | -0.174% | inactive | inactive | 1.2% | -6.44% | inactive | inactive | -2.11% | 3.27% | inactive | inactive | inactive | 
12 | CO | -0.522% | -0.694% |  | inactive | -0.288% | -6.03% | inactive | inactive | -2.74% | 16% |  | inactive |  | 
13 | CCCCCCCCCCCCCCCCCC(=O)OC[C@@H](O)[C@H]1OC[C@H](O)[C@H]1O | -1.65% | -0.074% |  |  | 0.366% | 12.5% |  | inactive | -0.0548% | -8.87% |  |  |  | 
14 | N[C@@H](Cc1cc(I)c(Oc2ccc(O)c(I)c2)c(I)c1)C(=O)O | 5% |  |  |  |  | -3.23% |  | inactive | -4.18% | 3.17% |  |  |  | 
15 | OCC(O)CO | -2.04% and 0.703% | 0.141% and 0.577% | inactive | inactive | -0.636% and 0.226% | -3.36% and -0.557% | inactive | inactive | -6.54% and -5.61% | 9.54% | inactive | inactive |  | 

Source: PubChem BioAssay (NCATS)
